{"source": "PubChem BioAssay (Tox21)", "note": "Inconclusive results are not listed. A call without a number means that no potency is given here. Calls of active or inactive are those of the source. Calls come from the whole dose curve.", "data": [{"molecular_target": "Thyrotropin receptor (Homo sapiens) (UniProt P16473)", "sequence (P16473 whole entry, looked up)": "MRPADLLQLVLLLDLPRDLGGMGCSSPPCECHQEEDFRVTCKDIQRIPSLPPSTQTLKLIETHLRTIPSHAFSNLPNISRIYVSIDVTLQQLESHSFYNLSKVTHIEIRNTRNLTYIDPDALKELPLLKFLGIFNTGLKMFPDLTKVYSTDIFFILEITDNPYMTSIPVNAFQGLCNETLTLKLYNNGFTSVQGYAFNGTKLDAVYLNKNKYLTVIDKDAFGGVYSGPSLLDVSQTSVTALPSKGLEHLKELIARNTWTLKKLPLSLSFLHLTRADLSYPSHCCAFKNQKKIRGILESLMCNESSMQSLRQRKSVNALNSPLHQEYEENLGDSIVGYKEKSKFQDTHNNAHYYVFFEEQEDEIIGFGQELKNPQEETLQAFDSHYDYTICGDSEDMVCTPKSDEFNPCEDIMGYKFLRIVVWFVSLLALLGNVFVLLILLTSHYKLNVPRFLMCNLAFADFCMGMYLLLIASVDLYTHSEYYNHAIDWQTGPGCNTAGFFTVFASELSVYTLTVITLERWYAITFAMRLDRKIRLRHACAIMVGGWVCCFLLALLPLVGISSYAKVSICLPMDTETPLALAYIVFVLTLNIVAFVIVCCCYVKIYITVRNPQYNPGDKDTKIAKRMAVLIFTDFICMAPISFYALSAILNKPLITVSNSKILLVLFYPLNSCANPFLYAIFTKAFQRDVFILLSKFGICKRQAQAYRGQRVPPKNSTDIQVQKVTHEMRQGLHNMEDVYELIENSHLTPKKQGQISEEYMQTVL", "test": "qHTS assay to identify small molecule agonists of the thyroid stimulating hormone receptor (TSHR) signaling pathway (AID 1224843); note: nearly all actives have a fitted effect of over 45% in size", "conditions": "TSHR-HEK293 cells, cAMP HTRF, agonist mode, 30 min; series mostly up to 92.4 µM", "description": "National Center for Advancing Translational Sciences [NCATS]\nNIH Chemical Genomics Center [NCGC]\nU.S. Environmental Protection Agency [EPA]\nNational Institutes of Environmental Health Sciences [NIEHS]\nNational Toxicology Program [NTP]\nU.S. Food and Drug Administration [FDA]\nTSHR is the receptor for thyrotropin (thyroid stimulating hormone or TSH), a member of the glycoprotein hormone family. TSH is released by the anterior pituitary gland and is the main regulator of thyroid gland growth and development. Upon binding circulating thyrotropin, a G-protein signal cascade activates adenylyl cyclase and […] cAMP concentration is increased. cAMP is a key second messenger involved extensively in cellular signal transduction pathways associated with the majority of G-protein coupled receptors (GPCRs). The activation of these GPCRs by neurotransmitters, lipids, nucleotides, peptides and hormones results in the activation or the inhibition of plasma membrane-bound adenylate cyclase through heterotrimeric G-proteins. A cell-based TSHR assay was used to screen the Tox21 10K library for compounds that can modulate TSHR in agonist mode.\nTox21 Assay Protocol Summary:\nTSHR-Hek293 cells were dispensed at 800 cells/4uL/well in 1536-well white plates using a Multidrop dispenser. […] The plates were incubated at room temperature for 30 min. 2.5 ul/well of cAMP-d2 and 2.5ul/well of anti-cAMP-cryptate was added respectively into the assay plates using a Flying Reagent Dispenser. After 1 hr incubation at room temperature, the fluorescence intensity in the plates was measured using an Envision plate reader. Each test compound was measured at 15 concentrations and in triplicates.", "values": [{"smiles": "CC(=O)OC/C=C(\\C)CCC=C(C)C", "Potency": "inactive"}, {"smiles": "Nc1nc(N)c2nc(-c3ccccc3)c(N)nc2n1", "Potency": "inactive"}, {"smiles": "OCC(O)CS", "note": "(stereo not given)", "Potency": "inactive"}, {"smiles": "Cc1cc(C)cc(O)c1", "Potency": "inactive"}, {"smiles": "NCCNCCNCCN", "Potency": "inactive"}, {"smiles": "Cc1cc(C)c(O)c(C)c1", "Potency": "inactive"}, {"smiles": "COc1ccc([C@@H]2CC(=O)c3c(O)cc(O[C@@H]4O[C@H](CO[C@@H]5O[C@@H](C)[C@H](O)[C@@H](O)[C@H]5O)[C@@H](O)[C@H](O)[C@H]4O)cc3O2)cc1OC", "Potency": "inactive"}, {"smiles": "CS(=O)(=O)c1ccc(Cl)cc1", "Potency": "inactive"}, {"smiles": "COc1c2ccoc2cc2oc(=O)ccc12", "Potency": "inactive"}, {"smiles": "C1CCCNCC1", "Potency": "inactive"}, {"smiles": "CCn1cc(C(=O)O)c(=O)c2cc3c(cc21)OCO3", "Potency": "inactive"}, {"smiles": "OB(O)O", "Potency": "inactive"}, {"smiles": "COc1ccc(N)c(OC)c1", "Potency": "inactive"}, {"smiles": "CCCCCCCCCCCC(=O)N(C)CC(=O)O", "Potency": "inactive"}, {"smiles": "CCCCCCCCO", "Potency": "inactive"}, {"smiles": "CCCN(CCC)C(=O)SCC", "Potency": "inactive"}, {"smiles": "Cc1ncc(CO)c(CO)c1O", "Potency": "inactive"}, {"smiles": "CCc1cccc(O)c1", "Potency": "inactive"}, {"smiles": "CC(C)=CCC/C(C)=C/C=O", "Potency": "inactive"}, {"smiles": "O=C1CCCCCCCCCCC1", "Potency": "inactive"}, {"smiles": "OCCOCCOCCOCCOCCO", "Potency": "inactive"}, {"smiles": "O=c1c(O)c(-c2ccc(O)c(O)c2)oc2cc(O)cc(O)c12", "Potency": "inactive"}, {"smiles": "COC(=O)OC", "Potency": "inactive"}, {"smiles": "CC[N+](CC)(CC(=O)Nc1c(C)cccc1C)Cc1ccccc1", "Potency": "inactive"}, {"smiles": "CCCCCCCCCCCCCC(=O)O", "Potency": "inactive"}, {"smiles": "CC(O)CNCC(C)O", "note": "(stereo not given)", "Potency": "inactive"}, {"smiles": "NC1CCCCC1N", "note": "(stereo not given)", "Potency": "inactive"}, {"smiles": "C[Si](C)(C)N[Si](C)(C)C", "Potency": "inactive"}, {"smiles": "O=[N+]([O-])c1ccccc1C(F)(F)F", "Potency": "inactive"}, {"smiles": "CC(=O)CC(=O)N(C)C", "Potency": "inactive"}, {"smiles": "C=C(CC(=O)O)C(=O)O", "Potency": "inactive"}, {"smiles": "CC/C=C(\\C(=O)N[C@@H]1C(=O)N2C(C(=O)OCOC(=O)C(C)(C)C)=C(COC(N)=O)CS[C@H]12)c1csc(N)n1", "Potency": "inactive"}, {"smiles": "O=C(O)Cc1c[nH]c2ccccc12", "Potency": "inactive"}, {"smiles": "O=Cc1ccc(CO)o1", "Potency": "inactive"}, {"smiles": "O=C(NCC1CCCCN1)c1cc(OCC(F)(F)F)ccc1OCC(F)(F)F", "note": "(stereo not given)", "Potency": "inactive"}, {"smiles": "CCOC(=O)CC(=O)OCC", "Potency": "inactive"}, {"smiles": "C=C1C[C@]23C[C@@]1(O)CC[C@H]2[C@@]12C=C[C@H](O)[C@@](C)(C(=O)O1)[C@H]2[C@@H]3C(=O)O", "Potency": "inactive"}, {"smiles": "Brc1ccc(Oc2ccc(Br)cc2)cc1", "Potency": "inactive"}, {"smiles": "CCCOCC(C)O", "note": "(stereo not given)", "Potency": "inactive"}, {"smiles": "COc1cc(NC(=O)CC(C)=O)c(OC)cc1Cl", "Potency": "inactive"}]}]}
